Compound activity as filed in PubChem.
Shown are actives, neighbours in structure and some others; about 7.2% of the full set was active somewhere.
HCV inhibitor: inhibitors of hepatitis C virus infection; Huh7.5.1 HCVcc-Cre infection, luciferase reporter, 44 h; Potency, µM (highest dose often 41.8 µM), for the others: at the highest dose activity change, negative = inhibition, hits mostly inhibitors; 340,000 tested, 3.4% active
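Reporter virus HCVcc-Cre (~0.5 moi) infects cells exposed to compound; seeding density 1,000 cells/well with 4 h settling beforehand. Luminescence, 15 sec read, taken 44 h post-infection following a 15 min RT substrate incubation.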
LASV entry inh: blocks Lassa virus binding to or entry into cells | Lassa virus pseudotype entry inhibition, cell reporter | Potency, µM (titrated, usually from 37.9 µM), for inactives: at the highest dose activity change, negative = inhibition, hits mostly inhibitors | 300,000 tested, 1.2% active | AID 540256; calls by dose curve; tested in HEK293 cells; note: nearly all actives have a fitted effect of over 50% in size
Marburg entry inh: inhibitors of Marburg virus binding or cell entry | Potency, µM (titrated, usually from 37.8 µM), for the others: at the top dose activity change, negative = inhibition, most hits filed as inhibitors | 300,000 tested, 1.8% active | AID 540276 | Marburg virus pseudotyped entry inhibition, cell reporter; calls by dose curve; tested in HEK293 cells
RE007 growth inh: less growth of the S. pombe RE007 Vpr strain; Potency, µM (series often up to 92.2 µM), for inactives: at the top dose activity change, negative = less growth, most hits filed as inhibitors; S. pombe RE007 Vpr strain, BacTiter-Glo ATP luminescence, 24 h; 360,000 tested, 0.21% active; active = well fitted falling curve with a large enough effect; inconclusive = small, poorly fitted or top-dose-only effect; inactive = no such curve, though single readings can be large or run the other way; note: nearly all actives have a fitted effect of over 50% in size
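Fission yeast RE007 carrying one integrated HIV-1 vpr copy, seeded at OD 0.01 in PMG+AL medium with 23 nL pinned compound. Grown 24 h at 30 degrees; viability read by BacTiter-Glo luminescence after 5 min.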
Sm TGR inh: S. mansoni TGR enzyme inhibition | AID 485364 | Potency, µM (series often up to 114 µM), for inactives: at the highest dose activity change, negative = inhibition, hits mostly inhibitors | purified TGR, DTNB reduction, TNB absorbance 405 nm | 360,000 tested, 3% active | Q962Y6; note: nearly all actives have a fitted effect of over 60% in size
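Kinetic colorimetric format: TGR-catalysed, NADPH-driven DTNB reduction monitored via TNB absorbance. Enzyme dispensed at 20 nM; compound exposure 15 min at room temperature before reaction start.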
FMDV antiviral: antivirals against foot and mouth disease virus; FMDV antiviral cell-based qHTS; Potency, µM (highest dose often 57.9 µM), without a hit: at the top dose activity change, negative = inhibition, usual class: inhibitors; 410,000 tested, 1.2% active; calls by dose curve; tested in HEK293T cells; note: read-out not given here; nearly all actives have a fitted effect of over 45% in size
* hit, by the source's call; ? = inconclusive; nt = no result shown; ! = a repeat was not active; [ ] = remark or other dose. Unless noted, calls come from the whole dose curve; as a rule, active = well fitted curve in the direction sought with a large enough effect; inconclusive = small, poorly fitted or top-dose-only effect, or another doubt; inactive = no such curve, though single readings can be large; an effect the other way counts as inactive or inconclusive. % is set by controls: 0 for no effect and ±100 for the full control effect; potency is the fitted concentration of half-maximal effect.

SMILES | HCV inhibitor | LASV entry inh | Marburg entry inh | RE007 growth inh | Sm TGR inh | FMDV antiviral
Cc1cn(CC(=O)NCCc2ccccn2)c(=O)[nH]c1=O | 2.8µM* | nt | nt | 11% | nt | -16%
Cc1ccc(C)c(S(=O)(=O)c2nnn3c2nc(NC2CCCCC2)c2sccc23)c1 | nt | -18%[46.1 µM] | nt | nt | 5% | ?
c1ccc2c(CNC3CCCCCC3)c[nH]c2c1 | 8% | -2% | 13µM* | -9% | -5% | ?
O=C(Nc1ccc(C(=O)N2CCN(c3ccncc3)CC2)cc1)c1ccc(Br)o1 | nt | nt | nt | ? | nt | 0%
CCCCc1c(C)c(C#N)c2nc3ccccc3n2c1Cl | 21% | nt | 3% | nt | 3.5µM* | nt
N#Cc1c(SCC(=O)O)nc(-c2ccccc2)c2c1CCCC2 | 8% | -3% | 10% | 5% | 1% | -15%
CCOC(=O)c1c(NC(=O)CSc2nnc3c(n2)[nH]c2ccccc23)sc2c1CCN(C)C2 | 7.1µM* | -11% | ? | -10% | nt | -18%
CCCC[n+]1ccn(C2=C([O-])c3ccccc3C(=O)/C2=N\S(=O)(=O)c2ccc(Br)cc2)c1 | 10µM* | ? | ? | -4% | -19% | -23%
C/C(=N\NC(=S)NC(C)C)c1ccccc1OC(F)F | 14µM* | ? | -8%[46.1 µM] | -10% | -14% | -11%
O=C(c1ccccc1)c1ccc(OCCn2cnc3ccccc3c2=O)cc1 | -20% | 25µM* | -14% | 2% | 0% | ?
COc1ccc(N(C(=O)c2snc(C(N)=O)c2N)C(C(=O)NC2CCCC2)c2ccc(F)cc2)c(OC)c1 (configuration not stated) | 11µM* | -25%[46.1 µM] | ? | 16% | 7% | -6%
CC1CCCN(c2ncnc3c2cnn3-c2ccccc2)C1 (configuration not stated) | -11% | nt | nt | -23% | -2% | -11%
CCOc1cc2[nH]c(=S)n(C3CCN(Cc4ccccc4)CC3)c(=O)c2cc1OCC | 5% | 11%[46.1 µM] | 20%[46.1 µM] | 10% | -4% | 1%
CCN(CC)C(=O)[C@H]1C[C@H](CC(=O)NCCCN(C)C)C(=O)N2CCc3c([nH]c4ccc(Cl)cc34)[C@]12C | ? | nt | nt | -7% | nt | -5%
O=C(c1ccc2c(c1)N(Cc1cccc(Cl)c1)C(=O)c1ccccc1S2=O)N1CCN(c2cccc(C(F)(F)F)c2)CC1 (configuration not stated) | nt | -28%[46.1 µM] | nt | nt | 1% | -15%
Cc1ccc(Sc2ncccc2COC(=O)Nc2ccccc2)cc1 | ? | 16µM* | -28% | 5% | 20% | -4%
COc1ccccc1-c1cn(CC[C@@H]2CC[C@H](NC(=O)C3CCC3)[C@@H](CO)O2)nn1 | nt | nt | nt | 11% | nt | -1%
O=C(CCCc1c[nH]c2ccccc12)N1CCN(S(=O)(=O)c2cccs2)CC1 | 13µM* | -28% | -27% | 17% | -14% | 25µM*
CCN(CC)CC(=O)Nc1ccc(Oc2ccc(NC(=O)CN(CC)CC)cc2)cc1 | ? | -27% | 4µM* | -4% | nt | -21%
COc1cccc2c1oc1c(SCc3nc4ccccc4[nH]3)nc(C)nc12 | nt | nt | nt | nt | nt | -16%
NS(=O)(=O)c1ccc(NC(=S)Nc2ccc(C(=O)N3CCCCC3)cc2)cc1 | 9% | 8%[46.1 µM] | 7%[46.1 µM] | -8% | 45µM* | -15%
C[C@@]12CCC(O)C[C@H]1CCc1ccccc12 (some centres not stated) | nt | nt | nt | nt | nt | 2%
CCCCN1C(=O)C(CC(=O)NCCCN(C)C)CC(C(=O)N2CCCCCC2)=C1C (configuration not stated) | nt | nt | nt | -15% | nt | -27%
CCN1CCN(C2=C(NS(=O)(=O)c3ccc(Br)cc3)C(=O)c3ccccc3C2=O)CC1 | ? | nt | nt | -21% | 45µM* | -1%
O=c1c(-c2ccccc2)nc2cnc(N3CCOCC3)nc2n1CCc1ccccc1 | nt | nt | nt | nt | nt | -1%
SMILES | HCV inhibitor | LASV entry inh | Marburg entry inh | RE007 growth inh | Sm TGR inh | FMDV antiviral
CN(C)S(=O)(=O)c1ccc(Nc2nc(C3CC3)nc3c2nnn3Cc2ccccc2Cl)cc1 | ? | ? | -34% | 0% | 7% | 5µM*
O=C(NCCc1c[nH]c2ccccc12)/C(=C\c1cccnc1)NC(=O)c1ccco1 | 1% | -5% | ? | -16% | -1% | -26%
CN(C)c1ccc(-c2cncnc2NCc2cccnc2)cc1 | nt | nt | nt | nt | nt | -5%
COc1ccc(-c2c3c(=O)n(C)c(=O)n(C)c3cn2Cc2ccccn2)cc1 | 6% | -10% | 1% | 15% | 28µM* | 2%
CC1CCCCN1CCNC(=O)c1ccc2c(=O)n(Cc3ccc(Cl)cc3)c(=S)[nH]c2c1 (configuration not stated) | 2.2µM* | ? | ? | -2% | -6% | -11%
Cc1cc(C)c(S(=O)(=O)N2CCN(C(=O)c3ccc(-n4cncn4)c([N+](=O)[O-])c3)CC2)c(C)c1 | -4% | ? | -5% | 4% | -2% | 0%
Cc1ccc(Sc2ccc(/C=N/O)cc2[N+](=O)[O-])cc1 | 11µM* | ? | ? | 30% | -26% | -21%
CCOC(=O)c1cc(-c2ccc(OC)c(S(=O)(=O)NC3CCCCC3)c2)on1 | nt | 29%[46.1 µM] | nt | nt | 6% | 69%
Clc1ccc2c(c1)-c1c(cnc3cc(-c4ccccc4)nn13)CO2 | nt | 9%[46.1 µM] | 9%[46.1 µM] | nt | 7% | 3%
COc1cc(NC(=O)c2cccc3c(-c4cnn(C)c4)coc23)cc(OC)c1OC | nt | nt | nt | 0% | nt | ?
CCc1ccccc1NC(=O)CN(c1ccccc1)S(=O)(=O)c1ccsc1C(=O)OC | nt | ? | nt | nt | -5% | -22%
O=C(c1ccc(Cl)cc1)C(CN1CCCC1)c1ccccc1 (configuration not stated) | ? | nt | nt | ? | 28µM* | 25µM*
COc1ccccc1Cn1c(=S)[nH]c2cc(C(=O)N3CCCC3)ccc2c1=O | -6% | nt | nt | -2% | -7% | -13%
CC1CCCCC1NC(=O)NC(=O)CCl (configuration not stated) | ? | ? | ? | -5% | 14µM* | ?
O=C(/C(=C(\O)c1ccccc1)c1nc2ccccc2[nH]1)c1ccccc1 | 0% | ? | ? | -26% | -1% | 0%
COCCn1c(-c2ccc(-c3ccccc3Cl)o2)nc2c1c(=O)[nH]c(=O)n2CC(C)C | -30% | ? | ? | -1% | 32µM* | 3%
COc1ccc(F)cc1NC(=O)C1CCN(c2nc(-c3ccc(OC)c(OC)c3)no2)CC1 | nt | -46%[46.1 µM] | 12%[46.1 µM] | nt | 0% | 19%
Nc1c(S(=O)(=O)c2cccs2)c2nc3ccccc3nc2n1/N=C/c1cccc(O)c1 | 7.9µM* | ? | ? | 29% | -22% | 40µM*
Cc1ccc2nc(/C(C#N)=C\c3ccc(N4CCOCC4)o3)[nH]c2c1 | ? | -29% | ? | -6% | ? | 0%
CCCN1CCN(CCCNC(=O)c2ccc3nc(N4CCC(C)CC4)sc3c2)CC1 | 11µM* | nt | nt | -7% | -2% | ?
CCOc1ccc(Cl)cc1/C=C1/C(=O)ON=C1C | 11% | 11%[46.1 µM] | 14%[46.1 µM] | 6% | ? | 40µM*
COc1ccc(NC(=O)C2CCCN(S(=O)(=O)c3ccc4c(c3)CCCN4C(C)=O)C2)cc1Cl (configuration not stated) | 2.5µM* | ? | -10%[46.1 µM] | 15% | -8% | ?
